Results on 15 compounds are retold here after PubChem BioAssay.

Molecules are shown by their SMILES. For part of these data: Measured potencies and affinities stand elsewhere. Activity calls are given as the source filed them.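 How the source made its calls, unless noted: active means hit in primary screen, with calcium signal over 5 SD above buffer well mean in both duplicates; inactive means the rest.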

Assay [1] relates to TRPC4 beta (transient receptor potential cation channel C4), mouse. Kind of assay: activators of mouse TRPC4 channel, confirmation, cell-based, Fluo4 calcium, HEK293 TRPC4beta/mu-opioid, duplicates, 10 µM (AID 2426;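 active means fluorescence ratio normalized to control raised more than 50% in primary screen plus both repeat runs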;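 on activation: percent rise of integrated ratio over buffer wells lacking compound which define 0%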). Conditions: Fluo4 calcium fluorescence, at 10 µM; hits give high values.
Assay [2] concerns transient receptor potential cation channel C4 beta (TRPC4), mouse. Kind of assay: activators of mouse TRPC4 channel, confirmation, cell-based, second round, Fluo4, HEK293 TRPC4beta/mu-opioid, 1 µM (AID 2461;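 active means primary screen active and over 50% activation in each of two duplicate runs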;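 on activation: 0% = wells without test compound as baseline of integrated fluorescence ratio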). The note with it: Fluo4 calcium fluorescence, at 1 µM; hits give high values.
For assay [3], the system named is TRPC4 (transient receptor potential cation channel C4 beta), mouse. Kind of assay: positive allosteric modulators of mouse TRPC4, confirmation, cell-based, second round, Fluo-4, HEK293 TRPC4beta/mu-opioid, 1 µM (AID 2554;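 active means primary screen hit whose fluorescence ratio, in both repeats, exceeds the weak agonist control mean by 3 SD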). The note with it: DAMGO EC20, Fluo-4 calcium flux, at 1 µM; hits give high values.
Assay [4] concerns TRPC4 beta (transient receptor potential cation channel C4), mouse. Kind of assay: positive allosteric modulators of mouse TRPC4, confirmation, cell-based, Fluo-4, HEK293 TRPC4beta/mu-opioid (AID 2555;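 active means primary screen hit whose calcium fluorescence ratio, in both repeats, exceeds the weak agonist control mean by 3 SD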). Conditions: DAMGO EC20, Fluo-4 calcium flux, at 10 µM; hits give high values. In general terms: Calcium assays in cells follow changes in intracellular calcium, usually with a dye or a luminescent sensor.

The target in assay [5] is Short transient receptor potential channel 4 (Mus musculus) (UniProt Q9QUQ5). Kind of assay: inhibitors of mouse TRPC4 channel, confirmation, cell-based, Fluo4, HEK293 TRPC4beta/mu-opioid (AID 2636;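 active means calcium signal cut by more than 3 SD below the full-agonist control yet still positive, in both repeats and the earlier primary screen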). The note with it: DAMGO, Fluo4 calcium flux, at 10 µM; hits give high values.
Assay [6] has the same target. Kind of assay: inhibitors of mouse TRPC4 channel, confirmation, cell-based, second round, Fluo4, HEK293 TRPC4beta/mu-opioid, 1 µM (AID 2637;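 active means calcium signal ratio cut to more than 3 SD under the fully stimulated control mean yet still positive, in both repeats and the primary screen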). Conditions: Fluo4 calcium flux, DAMGO, at 1 µM; hits give high values.
The target is the same in assay [7]. Kind of assay: TRPC4 positive allosteric modulators, dose response, cell-based, HEK293 TRPC4/mu-opioid, Fluo-4 calcium, EC20 DAMGO (AID 434941;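 active means earlier screen potentiator hit that boosts the TRPC4 ion channel at some dose, with a dose response; inactive means no potentiation, no dose response, or not a prior hit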;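 further: calcium entry triggered by an EC20 dose of DAMGO at the co-expressed mu-opioid receptor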).
Assay [8] shares this target. Kind of assay: mouse TRPC4 channel inhibitors, dose response, cell-based, HEK293 TRPC4/mu-opioid, Fluo-4 calcium (AID 434942;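 active means primary screen inhibitor hit that blocks the TRPC4 channel at some tested dose, yielding a dose curve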).
Assay [9] has as its target Short transient receptor potential channel 6 (Mus musculus) (UniProt Q61143). Kind of assay: inhibition of mouse TRPC6 channel, confirmation, selectivity assay for TRPC4 inhibitor project, cell-based, HEK293, membrane potential dye, duplicate (AID 434948;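 active means active in primary screen and both duplicates, each dropping signal beyond three positive-control SD with fluorescence still positive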). The note with it: HEK293 TRPC6, membrane potential dye fluorescence, at 10 µM, stimulated with maximal-effect acetylcholine; hits give high values.

Assay [10] shares this target. Kind of assay: activation of mouse TRPC6 channel, confirmation, selectivity assay for TRPC4 activator project, cell-based, HEK293, membrane potential dye, duplicate (AID 434950;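 active means membrane potential signal rise above negative control mean plus 3 SD in both duplicates, also active in the earlier TRPC4 screen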;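 on activation: 0% = buffer only wells and 100% = acetylcholine maximal-effect wells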). Conditions: HEK293 TRPC6, membrane potential fluorescence, at 10 µM; hits give high values.
Assay [11] shares this target. Kind of assay: TRPC6 potentiation by TRPC4 potentiator hits, confirmation, selectivity assay for TRPC4 potentiator project, HEK293 cells, membrane potential dye, duplicate (AID 434952;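 active means compound raising the membrane signal above positive-control mean plus 3 SD in both repeats, and a primary screen hit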). Conditions: HEK293 TRPC6, membrane potential dye fluorescence, at 10 µM, maximal acetylcholine added after compound; hits give high values.
The target of assay [12] is Short transient receptor potential channel 4 (Mus musculus) (UniProt Q9QUQ5). Kind of assay: calcium flux activators in TRPC4/5HT1a cells, counter-screen for TRPC4 activator project, cell-based, second counter screen, HEK293 TRPC4/5HT1a, Fluo-4 (AID 434977;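 active means calcium signal rise above buffer-control mean plus 5 SD in both duplicates, and also a hit in the primary screen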;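 on activation: plate controls were assay buffer for no effect and maximal serotonin response for full effect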). Conditions: Fluo-4 calcium flux, at 10 µM; hits give high values.
A short description of assay [13]: calcium flux inhibitors in TRPC4/5HT1a cells, confirmation, counter-screen for TRPC4 inhibitor project, cell-based, second counter screen, HEK293 TRPC4/5HT1a, Fluo-4 (AID 434978;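 active means primary screen active whose calcium signal fell more than 3 SD beyond the full-serotonin control mean in both duplicate plates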;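 further: serotonin given first at submaximal then at maximal dose after compound preincubation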). Conditions: Fluo-4 calcium flux, at 10 µM, serotonin added to trigger calcium flux; hits give high values.
Assay [14] relates to TRPC4 (mouse), co-expressed with 5HT1a in HEK293. Kind of assay: calcium flux potentiators in TRPC4/5HT1a cells, confirmation, counter-screen for TRPC4 potentiator project, cell-based, second counter screen, HEK293 TRPC4/5HT1a, Fluo-4 (AID 434979;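 active means signal rise over 3 SD above mean of control wells given weak agonist, in both repeats and first screen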). Conditions: Fluo-4 calcium flux, at 10 µM, serotonin added at its EC20 dose; hits give high values.
A short description of assay [15]: calcium flux activation in mu-opioid HEK293 cells, confirmation, counter-screen for TRPC4 activator project, cell-based, HEK293 mu-opioid receptor line (AID 449723).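 Further: counter screen cells carry the mu-opioid receptor alone and lack TRPC4.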 Conditions: Fluo-4 calcium fluorescence, at 10 µM; hits give high values.
A short description of assay [16]: calcium flux enhancement in mu-opioid HEK293 cells, confirmation, counter-screen for TRPC4 allosteric potentiator project, cell-based, HEK293 mu-opioid receptor line (AID 449724;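 active means calcium signal rise more than 3 SD above the low-dose agonist control mean, in both duplicate plates and the primary screen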;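 further: HEK293 cells carrying mu-opioid receptor only with no TRPC4 channel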). The note with it: Fluo-4 calcium flux, at 10 µM, compound added before EC20 DAMGO stimulus; hits give high values.

Chain of Short transient receptor potential channel 4 (Mus musculus) (Q9QUQ5 whole entry, looked up): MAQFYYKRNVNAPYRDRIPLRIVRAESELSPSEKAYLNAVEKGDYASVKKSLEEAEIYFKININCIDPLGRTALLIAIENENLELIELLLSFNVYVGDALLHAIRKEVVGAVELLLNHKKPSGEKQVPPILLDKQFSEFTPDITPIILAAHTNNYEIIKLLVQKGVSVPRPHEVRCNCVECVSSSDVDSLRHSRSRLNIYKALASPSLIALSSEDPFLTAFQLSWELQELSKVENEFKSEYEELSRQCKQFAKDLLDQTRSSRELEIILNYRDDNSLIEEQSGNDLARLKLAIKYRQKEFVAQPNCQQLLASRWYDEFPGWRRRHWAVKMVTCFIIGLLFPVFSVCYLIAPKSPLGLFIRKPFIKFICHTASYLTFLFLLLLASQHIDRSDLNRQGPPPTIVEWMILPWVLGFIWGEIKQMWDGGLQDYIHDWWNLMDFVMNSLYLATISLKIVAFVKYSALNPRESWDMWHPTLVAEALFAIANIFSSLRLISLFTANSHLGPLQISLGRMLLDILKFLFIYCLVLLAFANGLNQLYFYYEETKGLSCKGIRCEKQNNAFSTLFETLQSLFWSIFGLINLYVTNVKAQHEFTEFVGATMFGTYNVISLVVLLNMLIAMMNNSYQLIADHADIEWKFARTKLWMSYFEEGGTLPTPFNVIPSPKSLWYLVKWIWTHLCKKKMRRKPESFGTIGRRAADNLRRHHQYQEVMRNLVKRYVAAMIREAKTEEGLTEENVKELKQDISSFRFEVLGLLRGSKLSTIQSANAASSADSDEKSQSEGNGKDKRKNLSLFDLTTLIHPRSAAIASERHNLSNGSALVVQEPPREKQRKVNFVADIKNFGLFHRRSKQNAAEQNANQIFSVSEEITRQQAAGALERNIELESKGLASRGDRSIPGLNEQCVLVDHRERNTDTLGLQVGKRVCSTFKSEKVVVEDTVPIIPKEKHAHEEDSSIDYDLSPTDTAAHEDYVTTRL
Chain of Short transient receptor potential channel 6 (Mus musculus) (Q61143 whole entry, looked up): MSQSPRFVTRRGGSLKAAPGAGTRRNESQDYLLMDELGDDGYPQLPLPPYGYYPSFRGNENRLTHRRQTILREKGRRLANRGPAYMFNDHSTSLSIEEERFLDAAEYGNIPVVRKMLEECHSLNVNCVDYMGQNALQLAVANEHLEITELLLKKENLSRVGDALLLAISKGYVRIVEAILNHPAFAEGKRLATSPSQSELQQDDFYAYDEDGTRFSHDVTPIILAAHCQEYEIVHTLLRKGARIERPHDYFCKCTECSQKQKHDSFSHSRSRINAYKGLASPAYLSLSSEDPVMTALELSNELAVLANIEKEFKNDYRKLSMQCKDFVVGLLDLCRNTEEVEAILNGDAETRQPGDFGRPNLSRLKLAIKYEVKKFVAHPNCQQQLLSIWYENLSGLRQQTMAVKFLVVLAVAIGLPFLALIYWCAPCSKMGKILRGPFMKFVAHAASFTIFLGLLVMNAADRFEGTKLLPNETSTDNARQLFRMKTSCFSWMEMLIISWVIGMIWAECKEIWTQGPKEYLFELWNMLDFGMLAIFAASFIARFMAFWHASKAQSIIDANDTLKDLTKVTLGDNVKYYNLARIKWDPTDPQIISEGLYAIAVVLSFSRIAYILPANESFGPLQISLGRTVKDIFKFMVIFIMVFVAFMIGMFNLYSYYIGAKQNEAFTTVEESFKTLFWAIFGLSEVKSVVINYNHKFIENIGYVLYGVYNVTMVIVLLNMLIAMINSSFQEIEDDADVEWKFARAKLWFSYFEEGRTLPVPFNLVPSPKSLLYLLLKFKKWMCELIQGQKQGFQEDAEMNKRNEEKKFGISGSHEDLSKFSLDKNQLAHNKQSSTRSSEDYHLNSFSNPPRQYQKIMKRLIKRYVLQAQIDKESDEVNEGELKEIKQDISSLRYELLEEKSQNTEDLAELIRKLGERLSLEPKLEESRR

Consider `COc1cccc(CN2CCNC(=O)C2CC(=O)N(C)CCc2ccccn2)c1` (stereo not given), for which the activation was 186% (active) in assay [1], 92% (active) in [2] and 39% (active) in assay [12]. Further, the result in assay [3], in assay [4], in [5], in assay [6], in assay [7] and in [8] was inactive. Also, the outcome in [9], in assay [10], in assay [11], in assay [13], in [14] and in [15] was inactive. Also, the result in [16] was inactive.

`COc1ccc(C)c(NC(=O)NCCc2cnc[nH]2)c1`: the activation is 152% (active) in assay [1], 33% (active) in assay [10] and 56.4% (active) in assay [12]. Also, the result in [2], in [3], in assay [4], in assay [5], in assay [6] and in [7] was inactive. Besides, the result in assay [8], in assay [9], in assay [11], in assay [13], in [14] and in assay [15] was inactive. For the same compound, the outcome in assay [16] was inactive.

Turning to `Cc1ccc(CNC(=O)C2CCCN(Cc3cnn(-c4ccccc4)c3-n3cccc3)C2)cc1` (stereo not given), the activation in [1] is 81% (active); in assay [10] it was 46% (active). Also, the outcome in [2], in assay [3], in assay [4], in [5], in assay [6] and in [7] was inactive. The outcome in assay [8], in assay [9], in [11], in [12], in assay [13] and in [14] was inactive. In addition, the outcome in assay [15] and in assay [16] was inactive.

Turning to `O=C(O)c1ccc(-c2ccc(/C=N/Nc3ccc([N+](=O)[O-])cc3)o2)cc1`, the activation in [1] was 120% (active); in assay [10], 442% (active); in [12], 111% (active); in assay [15] it was 106% (active). The result in assay [2], in assay [3], in assay [5], in assay [6], in [7] and in assay [8] was inactive. Besides, the outcome in assay [9], in assay [11], in assay [13], in assay [14] and in assay [16] was inactive. Further, in [4], the potentiation is 11% (active).

With `CC1CC(C)CN(CCCNS(=O)(=O)c2cc(Br)cc3c2N(C(=O)C2CC2)CC3)C1` (stereo not given), the activation in assay [1] was 139% (active); in assay [2], 114% (active); in [10], 30% (active); in assay [12], 64.6% (active). In addition, the result in assay [3], in [4], in assay [5], in [6], in assay [7] and in [8] was inactive. Further, the compound was called inactive in assay [9], in [11], in [13], in assay [14], in [15] and in assay [16].

Take `N=c1n(Cc2ccccc2)c2ccccc2n1CC(O)COc1ccccc1` (stereo not given): the result in [1], in [2], in assay [3], in [4], in assay [5] and in assay [6] was inactive. The outcome in [7], in [8], in assay [9], in assay [11], in assay [12] and in assay [13] was inactive. For the same compound, the outcome in assay [14], in [15] and in assay [16] was inactive. For the same compound, the activation in assay [10] is 54% (active).

`OCC1(CC2CCCCO2)CCN(Cc2ccccc2-c2ccco2)CC1` (stereo not given): the result in assay [1], in [2], in assay [3], in assay [4], in [5] and in [6] was inactive. In addition, the outcome in assay [7], in assay [8], in [9], in assay [10], in assay [11] and in assay [12] was inactive. Also, the outcome in assay [13], in assay [14], in assay [15] and in assay [16] was inactive.

As for `CN1CCC(=O)N([C@H](CSc2ccc(Br)cc2)Cc2ccccc2)CC1`, the result in assay [1], in assay [2], in [3], in assay [4], in assay [5] and in assay [6] was inactive. Further, the outcome in assay [7], in assay [8], in assay [9], in assay [11], in assay [12] and in assay [13] was inactive. In addition, the result in assay [14], in assay [15] and in assay [16] was inactive. In addition, the activation in assay [10] was 33% (active).

Turning to `COc1cccc(CN2CCNC(=O)C2CC(=O)N(C)CCc2ccccn2)c1OC` (stereo not given), the activation in assay [1] was 138% (active); in [12], 52.1% (active). Further, the outcome in assay [2], in assay [3], in [4], in [5], in assay [6] and in assay [7] was inactive. Further, the result in [8], in assay [9], in [10], in [11], in assay [13] and in [14] was inactive. Besides, the outcome in assay [15] and in assay [16] was inactive.

For the compound `O=C(NCc1ccccc1)C1=C[C@H](c2ccccc2)C[C@H](OCc2ccc(CO)cc2)O1`, the activation in [1] was 300% (active); in [10], 27% (active); in assay [12], 178% (active). Further, the result in assay [2], in assay [3], in assay [4], in assay [5], in assay [6] and in [7] was inactive. In addition, the result in [8], in assay [9], in assay [11], in assay [13], in assay [14] and in assay [15] was inactive. In addition, the result in assay [16] was inactive.

On to `CCOC(=O)C1(Cc2ccccc2)CCN(Cc2cn[nH]c2-c2ccccc2)CC1`, for which the activation in assay [1] was 192% (active); in assay [10] it was 76% (active). In addition, the outcome in [2], in assay [3], in assay [4], in assay [5], in assay [6] and in assay [7] was inactive. Besides, the outcome in [8], in [9], in [11], in [12], in assay [13] and in assay [14] was inactive. In addition, the result in assay [15] and in [16] was inactive.

Turning to `CC1CC(C)CN(CCCNC(=O)c2csc3c2CCCCC3)C1` (stereo not given), the activation is 128% (active) in assay [1], 87.5% (active) in [10] and 7.01% (active) in assay [12]. Further, the result in assay [2], in assay [3], in [4], in assay [5], in assay [6] and in assay [7] was inactive. The result in assay [8], in assay [9], in assay [11], in assay [13], in assay [14] and in [15] was inactive. Further, in [16], the result was inactive.

For `Cc1cccc(C(=O)NC(=S)NNC(=O)Cc2ccccc2)c1`, the activation is 238% (active) in assay [1], 32.5% (active) in [10], 133% (active) in assay [12] and 44.1% (active) in assay [15]. Further, the outcome in assay [2], in [3], in assay [4], in assay [5], in assay [6] and in assay [7] was inactive. The outcome in [8], in assay [9], in assay [11], in assay [13], in assay [14] and in assay [16] was inactive.

For the compound `Cc1cccn2c(CNCCc3ccccn3)c(C(=O)N3CCOCC3)nc12`, the activation in [1] was 184% (active); in [2] it was 55% (active); in assay [10], 46.5% (active); in assay [12] it was 57.2% (active). Moreover, the outcome in assay [3], in [4], in [5], in assay [6], in [7] and in assay [8] was inactive. The call in assay [9], in [11], in assay [13], in assay [14], in assay [15] and in [16] was inactive.

`CC(C)C1CC(CCNCc2ccc3c(c2)OCO3)(c2ccccc2)CCO1` (stereo not given): the activation is 96% (active) in assay [1], 64% (active) in assay [10] and 5.88% (active) in assay [12]. For the same compound, the outcome in assay [2], in [3], in assay [4], in [5], in assay [6] and in [7] was inactive. In addition, the result in assay [8], in assay [9], in assay [11], in [13], in assay [14] and in assay [15] was inactive. Besides, the outcome in assay [16] was inactive.
